Screens (PubChem BioAssay)
ABHD5-PLIN5 inh = ABHD5-PLIN5 interaction inhibitors, primary screen, cell lysate, split luciferase complementation, luminescence. Split G. princeps luciferase complementation, 4 h. 360,000 tested, 0.78% active. inhibition, % at 4 µM. Perilipin-5 (Homo sapiens) + 1-acylglycerol-3-phosphate O-acyltransferase ABHD5 (Homo …;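 active = inhibition above the mean inhibition across every tested compound plus 3 SD, cut at about 22% in these data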
TLR4 MyD88 comp = inhibitors of TLR4-MyD88 association in cells, primary screen, cell-based, HeLa CL3-4, BLA complementation, FRET ratio. HeLa CL3-4 TLR4/MyD88 BLA complementation. inhibition, % at 8.4 µM. 200,000 tested, 0.18% active; in the data active = inhibition above about 25%
NOD2 RIPK2 PPI = NOD2-RIPK2 binding disruptors in cells, primary screen, fluorescence, CHO cells, BLA complementation. Receptor-interacting serine/threonine-protein kinase 2 (Homo sapiens), O43353. CCF4 ratio. inhibition, % at 4.98 µM. 360,000 tested, 0.38% active; in the data active = inhibition above about 21%
HTR2A ag = mouse Htr2a agonists via beta-arrestin recruitment, primary screen, cell-based, luminescence. 360,000 tested, 0.66% active. 5-hydroxytryptamine receptor 2A (Mus musculus), P35363. CHO-K1 mHTR2A beta-arrestin complementation; percent of 30 µM serotonin response. AID 624169, 2012. activation, % at 7.6 µM;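 active = activation above a run cutoff, the mean activation of all tested compounds plus 3 SD, cut at about 14% in these data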
TLR9-MyD88 inh = inhibitors of TLR9-MyD88 association in cells, primary screen, cell-based, CHO, BLA complementation, fluorescence; Toll-like receptor 9 (Homo sapiens) + Myeloid differentiation primary response protein …; CCF4 FRET ratio; inhibition, % at 4.98 µM; 340,000 tested, 0.21% active; AID 504734, 2011;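 active = inhibition above the mean over all tested compounds plus 3 SD, cut at about 21% in these data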
CRFR2-BP antag = antagonists of CRF-BP/CRF-R2 complex, primary screen, cell-based, HEK293, calcium dye fluorescence, uHTS; CRF-induced calcium fluorescence; inhibition, % at 11.8 µM; 350,000 tested, 0.59% active; AID 588475, 2011;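 active = inhibition of the ligand-induced calcium signal above about 50% at the single tested concentration, limit read from the data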
ABHD5 PLIN5 conf = ABHD5-PLIN5 interaction inhibitors, confirmation, biochemical, luminescence; shares compounds with ABHD5-PLIN5 inh; inhibition, % at 4 µM; 2,200 tested, 67% active; AID 651612, 2012; in the data active = inhibition above about 23%
HNF4 counter = HNF4 dimerization inhibitors, counter-screen for ABHD5-PLIN5 interaction inhibitor project, biochemical, split-luciferase complementation, luminescence. shares compounds with ABHD5-PLIN5 inh. AID 651674, 2012. 2,200 tested, 77% active. inhibition, % at 4 µM;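 active = mean inhibition across replicate wells exceeding the computed hit threshold, cut at about 13% in these data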;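 also: light from luciferase halves that rejoin when HNF4 fusion proteins dimerize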
MOR ag counter = OPRM1 agonists via beta-arrestin recruitment, confirmation, counter-screen for mouse HTR2A agonist project, cell-based, luminescence, single concentration; shares compounds with HTR2A ag; U2OS OPRM1 beta-arrestin PathHunter; DMSO 0%, DAMGO 9.3 µM 100%; activation, % at 9.3 µM; 2,300 tested, 5.3% active;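 active = mean activation above the mean of DMSO-only wells plus 3 SD, cut at about 0.5% in these data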
m5-HT2A ag conf = mouse HTR2A agonists, beta-arrestin recruitment, confirmation, cell-based, luminescence, CHO-K1 PathHunter, triplicate | 2,300 tested, 19% active | activation, % at 7.6 µM | DMSO 0%, 30 µM serotonin 100% | shares compounds with HTR2A ag;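 active = mean activation across triplicates above the hit threshold derived in the original primary screen, cut at about 15% in these data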
NOD2 RIPK2 conf = NOD2-RIPK2 binding disruptors, retest, confirmation, fluorescence, CHO cells, BLA complementation, triplicate; shares compounds with NOD2 RIPK2 PPI; CCF4 FRET; 1,200 tested, 70% active; inhibition, % at 4.98 µM;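 active = mean inhibition across replicates above a set limit taken from the earlier primary screen, cut at about 21% in these data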
BLA counter = hits BLA reporter in NOD2-RIPK2 inhibitor counterscreen | CHO BLA reporter, CCF4 FRET ratio | inhibition, % at 4.98 µM | AID 624371 | 1,200 tested, 57% active | shares compounds with NOD2 RIPK2 PPI;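 active = mean inhibition above the low-control mean inhibition plus three low-control SD, cut at about 11% in these data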
Hits are given with their value; n = inactive; x = not tested or not shown. Sampled rows, rich in hits. Any-hit rate of the full collection: about 2.4%.

SMILES	ABHD5-PLIN5 inh	TLR4 MyD88 comp	NOD2 RIPK2 PPI	HTR2A ag	TLR9-MyD88 inh	CRFR2-BP antag	ABHD5 PLIN5 conf	HNF4 counter	others
C[C@H]1COc2cc(N3CCN(C)CC3)ccc2S(=O)(=O)N1	n	x	n	n	x	x	x	x
O=C(NCNC(=O)NC1C(=O)NC(=O)N1CO)NC1C(=O)NC(=O)N1CO (stereo not drawn)	n	x	n	17	n	n	x	x	MOR ag counter=n;m5-HT2A ag conf=n
CCc1nnc(NS(=O)(=O)c2ccc(N=Cc3c(O)n(-c4ccc(Cl)cc4)c(=O)[nH]c3=O)cc2)s1	30	n	n	n	n	n	n	16
COc1ccc(Cn2c(O)c(/C=N/NC(=O)c3ccncc3)c(=O)[nH]c2=O)cc1	n	x	n	n	n	n	x	x
C[C@@H]1CN([C@H](C)CO)C(=O)CCCn2nncc2CO[C@@H]1CN(C)C(=O)Oc1ccc2ccccc2c1	n	x	n	n	n	n	x	x
O=C(O)C(Cl)(Cl)Cl	n	x	n	23	x	n	x	x	MOR ag counter=n;m5-HT2A ag conf=n
CCN(CC)c1ccc(/C=C/[N+](=O)[O-])cc1	54	n	44	n	n	n	96	96	NOD2 RIPK2 conf=54;BLA counter=28
O=C1NC(=O)C(=Cc2ccc3ccccc3c2)C(=O)N1	n	x	n	n	n	n	x	x
COc1ccc(CCNC(=O)c2c(N)n(CCN3CCOCC3)c3nc4ccccc4nc23)cc1OC	25	n	n	n	n	n	n	n
CCOC(=O)[C@]12Cc3ccccc3[C@H]1N(C)C(=O)c1cc(OC)ccc12	n	x	n	n	x	x	x	x
Cc1cccc(-n2c(O)c(C=Nc3ccc(Br)cn3)c(=O)[nH]c2=O)c1	24	n	n	n	n	n	n	28
S=C=Nc1cccc(C2(N3CCCCC3)CCCCC2)c1	n	x	n	24	n	n	x	x	m5-HT2A ag conf=n
COC(=O)[C@@H]1N=C(c2ccc(OC)cc2)O[C@]12C(=O)N(Cc1ccc(OC)cc1)c1ccccc12	n	x	n	n	x	x	x	x
C[C@H]1CN([C@@H](C)CO)C(=O)CCCn2nncc2CO[C@@H]1CN(C)C(=O)Oc1ccccc1	n	x	n	n	n	n	x	x
COC1=C(C)C(=O)C2=C(C1=O)C(CO)N1C(C#N)C3CC4C(C1C2N1CCOC41)N3C (stereo not drawn)	n	x	n	n	n	n	x	x
Nc1cc(N2CCNCC2)ccc1[N+](=O)[O-]	n	n	n	42	n	n	x	x	MOR ag counter=n;m5-HT2A ag conf=28
CN1CCN(c2ccc([N+](=O)[O-])c(N)c2)CC1	n	n	n	n	n	n	x	x
CN1C(=O)C(=Cc2ccc(OCC(=O)Nc3ccccc3)cc2)C(=O)N(C)C1=O	50	x	n	n	n	n	n	28
CCOC(=O)[C@]12Cc3cc(C)ccc3[C@H]1N(C1CCCCC1)C(=O)c1cc(OC)ccc12	61	x	62	n	x	x	43	54	NOD2 RIPK2 conf=73;BLA counter=n
CCOP(=O)(OCC)C(NC(=O)c1ccccc1)C(Cl)(Cl)Cl (stereo not drawn)	n	n	n	n	n	n	x	x
Nc1c(C(=O)NCc2ccco2)c2nc3ccccc3nc2n1Cc1ccccc1	25	n	n	n	n	n	35	36
O=C(c1c[nH]cc1-c1ccccc1)c1cccc2ccccc12	n	n	n	20	n	n	x	x	MOR ag counter=n;m5-HT2A ag conf=n
Cc1ccccc1-c1ccc2n1Cc1cnnn1-c1ccccc1-2	n	x	n	n	n	n	x	x
CCCCc1ccc2[nH]cc(CCN)c2c1	n	n	n	26	n	n	x	x	MOR ag counter=n;m5-HT2A ag conf=50
COc1cc(/C=C/[N+](=O)[O-])ccc1O	70	n	42	n	n	n	86	93	NOD2 RIPK2 conf=44;BLA counter=n
SMILES	ABHD5-PLIN5 inh	TLR4 MyD88 comp	NOD2 RIPK2 PPI	HTR2A ag	TLR9-MyD88 inh	CRFR2-BP antag	ABHD5 PLIN5 conf	HNF4 counter	others
O=C1NC(=O)C(=Cc2ccc(Cl)cc2)C(=O)N1	27	x	n	n	x	x	76	75
O=C1NC(=O)C(=Cc2ccc(N3CCN(C(=O)c4ccccc4)CC3)c([N+](=O)[O-])c2)C(=O)N1	41	n	n	n	n	n	91	90
CCCN(CCC)C1CCc2cccc(O)c2C1 (stereo not drawn)	n	x	n	53	n	n	x	x	MOR ag counter=n;m5-HT2A ag conf=92
Cc1ccc(-n2c(O)c(/C=N/c3ncc(Br)cc3Br)c(=O)[nH]c2=O)cc1	n	n	n	n	n	n	x	x
FC(F)(F)c1cccc(NC2=NCCS2)c1	n	x	n	n	n	n	x	x
Cc1cc(O)c2c(c1)C(=O)C13C(=C2O)C(=O)[C@H]2[C@@H](O)[C@@H]1[C@H]1[C@H](O)[C@@H]3C(=O)C3=C(O)c4c(O)cc(C)cc4C(=O)C312 (stereo partly drawn)	n	x	n	n	n	n	x	x
CCOC(=O)Cn1cc([N+](=O)[O-])nc1[N+](=O)[O-]	n	n	n	n	n	n	x	x
CC(NCc1ccccc1Cl)C(O)c1ccccc1 (stereo not drawn)	n	n	n	n	n	n	x	x
CC(C)CC(C)N (stereo not drawn)	n	x	n	n	n	n	x	x
CNS(=O)(=O)c1ccc(N=Cc2c(O)n(-c3ccc(C)cc3)c(=O)[nH]c2=O)cc1	28	x	n	n	n	n	n	37
Cc1c(C=C2C(=O)N(C)C(=O)N(C)C2=O)c(=O)n(-c2ccccc2)n1C	36	n	n	n	n	n	n	51
N#CCCn1cc(C=C2C(=O)NC(=O)NC2=O)c(-c2ccccc2)n1	23	n	n	n	n	n	51	84
